{"source": "the supplement of paper PMC8975748", "note": "Counter-ions that a name gives are not always drawn."}
{"system": "Saccharomyces cerevisiae BY4741 SeMeCo community", "test": "z-score of subpopulation abundance vs DMSO median, subpopulation auxotrophic for LU; higher = larger share of this subpopulation than in DMSO controls", "details": "10 µM; 24 h; SM minimal medium; subpopulation (auxotrophy): LU", "procedure,_shortened": "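Cells of a Saccharomyces cerevisiae BY4741 community, carrying four plasmids that each restored one auxotrophy and encoded a distinct fluorescent protein, were pre-grown overnight to OD600 1.0 and diluted to 0.3. A 70 µl volume was added to 384-well plates acoustically predosed with library drugs (10 µM final) and grown 24 h in minimal SM medium. After paraformaldehyde fixation, automated confocal microscopy was used, with single-auxotroph fluorescent strains for thresholds and autofluorescence correction. The abundance of each subpopulation was scored as a z-score against the vehicle-well median.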"}
{"smiles": "COc1cc(O)c(C(=O)Nc2nc(C(=O)NCCN(C(C)C)C(C)C)cs2)cc1OC", "note": "[Acotiamide hydrochloride]", "z-score of subpopulation abundance": 0.52}
{"smiles": "Cc1onc(-c2c(F)cccc2Cl)c1C(=O)N[C@@H]1C(=O)N2[C@@H]1SC(C)(C)[C@@H]2C(=O)O", "note": "[Flucloxacillin sodium]", "z-score of subpopulation abundance": 0.16}
{"smiles": "Cc1ncc([N+](=O)[O-])n1CC(O)CCl", "note": "(stereo not given) [Ornidazole]", "z-score of subpopulation abundance": -0.8}
{"smiles": "OC(CCCN1CCCCC1)(c1ccccc1)c1ccccc1", "note": "[Diphenidol HCl]", "z-score of subpopulation abundance": 0.23}
{"smiles": "Cc1ccccc1OCC(O)CO", "note": "(stereo not given) [Mephenesin]", "z-score of subpopulation abundance": -0.42}
{"smiles": "CC(C)c1c(C(=O)Nc2ccccc2)c(-c2ccccc2)c(-c2ccc(F)cc2)n1CC[C@@H](O)C[C@@H](O)CC(=O)O", "note": "[Atorvastatin Calcium]", "z-score of subpopulation abundance": 2.65}
{"smiles": "C[C@@H](O)[C@H]1C(=O)N2C(C(=O)[O-])=C(SC3Cn4cnc[n+]4C3)[C@H](C)[C@H]12", "note": "(stereo not given in full) [Biapenem]", "z-score of subpopulation abundance": -1.32}
{"smiles": "CO/N=C(\\C(=O)N[C@@H]1C(=O)N2C(C(=O)OC(C)OC(C)=O)=C(COC(N)=O)CS[C@H]12)c1ccco1", "note": "(stereo not given in full) [Cefuroxime axetil]", "z-score of subpopulation abundance": -0.86}
{"smiles": "Cc1cc(=O)n(-c2ccccc2)n1C", "note": "[Antipyrine]", "z-score of subpopulation abundance": -0.69}
{"smiles": "Oc1c(Cl)cc(Cl)c2cccnc12", "note": "[Chloroxine]", "z-score of subpopulation abundance": 11.5}
{"smiles": "CC1(C)CC[C@]2(C(=O)O)CC[C@]3(C)C(=CC[C@@H]4[C@@]5(C)CC[C@H](O)C(C)(C)[C@@H]5CC[C@]43C)[C@@H]2C1", "note": "[Oleanolic Acid]", "z-score of subpopulation abundance": -0.16}
{"smiles": "CCOC(=O)C1=C(C)NC(C)=C(C(=O)OC)C1c1cccc(Cl)c1Cl", "note": "(stereo not given) [Felodipine]", "z-score of subpopulation abundance": -6.85}
{"smiles": "O=C1CCc2cc(OCCCCc3nnnn3C3CCCCC3)ccc2N1", "note": "[Cilostazol]", "z-score of subpopulation abundance": -0.63}
{"smiles": "Cc1nnc(SCC2=C(C(=O)O)N3C(=O)[C@@H](NC(=O)Cn4cc(Cl)c(=O)c(Cl)c4)[C@H]3SC2)s1", "note": "[Cefazedone]", "z-score of subpopulation abundance": -0.24}
{"smiles": "CS(=O)(=O)c1ccc([C@@H](O)[C@@H](CO)NC(=O)C(Cl)Cl)cc1", "note": "[Thiamphenicol]", "z-score of subpopulation abundance": 0.67}
{"smiles": "O=C(O)CCNC(=O)c1ccccc1", "note": "[Betamipron]", "z-score of subpopulation abundance": -0.21}
{"smiles": "O=c1cc(-c2ccc(O)c(O)c2)oc2cc(O)cc(O)c12", "note": "[Luteolin]", "z-score of subpopulation abundance": 0.96}
{"smiles": "CN1C[C@@H]2C[C@H]1CN2c1cc2c(cc1F)c(=O)c(C(=O)O)cn2C1CC1", "note": "[Danofloxacin Mesylate]", "z-score of subpopulation abundance": -0.89}
{"smiles": "CC(=O)Oc1ccccc1C(=O)O", "note": "[Aspirin]", "z-score of subpopulation abundance": 0.01}
{"smiles": "Cc1noc(NS(=O)(=O)c2ccc(N)cc2)c1C", "note": "[Sulfisoxazole]", "z-score of subpopulation abundance": 1.45}
{"smiles": "O=C(NCCO[N+](=O)[O-])c1cccnc1", "note": "[Nicorandil]", "z-score of subpopulation abundance": 0.21}
{"smiles": "O=C1C(CC[S+]([O-])c2ccccc2)C(=O)N(c2ccccc2)N1c1ccccc1", "note": "(racemic) [(+/-)-Sulfinpyrazone]", "z-score of subpopulation abundance": 0.28}
{"smiles": "CCCCCCCCCC(=O)N[C@@H](Cc1c[nH]c2ccccc12)C(=O)N[C@H](CC(N)=O)C(=O)N[C@@H](CC(=O)O)C(=O)N[C@@H]1C(=O)NCC(=O)N[C@@H](CCCN)C(=O)N[C@@H](CC(=O)O)C(=O)N[C@H](C)C(=O)N[C@@H](CC(=O)O)C(=O)NCC(=O)N[C@H](CO)C(=O)N[C@@H]([C@H](C)CC(=O)O)C(=O)N[C@@H](CC(=O)c2ccccc2N)C(=O)O[C@@H]1C", "note": "[Daptomycin]", "z-score of subpopulation abundance": -0.76}
{"smiles": "CCn1cc(C(=O)O)c(=O)c2cc(F)c(N3CCN(C)CC3)cc21", "note": "[Pefloxacin Mesylate]", "z-score of subpopulation abundance": -0.06}
{"smiles": "OCc1ccc(Cl)cc1Cl", "note": "[2,4-dichlorobenzyl alcohol]", "z-score of subpopulation abundance": 1.19}
{"smiles": "CN(C)CCC=C1c2ccccc2CCc2ccccc21", "note": "[Amitriptyline HCl]", "z-score of subpopulation abundance": -1.69}
{"smiles": "COc1ccccc1OCC(O)CN1CCN(CC(=O)Nc2c(C)cccc2C)CC1", "note": "(stereo not given) [Ranolazine]", "z-score of subpopulation abundance": -0.55}
{"smiles": "COc1cc(C(C)=O)ccc1OCCCN1CCC(c2noc3cc(F)ccc23)CC1", "note": "[Iloperidone]", "z-score of subpopulation abundance": -0.41}
{"smiles": "Cc1ccc(Sc2ccccc2N2CCNCC2)c(C)c1", "z-score of subpopulation abundance": -0.09}
{"smiles": "Nc1ccc(S(=O)(=O)Nc2ccccn2)cc1", "note": "[Sulfapyridine]", "z-score of subpopulation abundance": -0.25}
{"smiles": "CN1CC(=O)N2[C@H](c3ccc4c(c3)OCO4)c3[nH]c4ccccc4c3C[C@@H]2C1=O", "note": "[Tadalafil]", "z-score of subpopulation abundance": 0.3}
{"smiles": "CCOC(=O)C1=C[C@@H](OC(CC)CC)[C@H](NC(C)=O)[C@@H](N)C1", "note": "[Oseltamivir Phosphate]", "z-score of subpopulation abundance": -0.72}
{"smiles": "O=C(c1ccc(OCCN2CCCCC2)cc1)c1c(-c2ccc(O)cc2)sc2cc(O)ccc12", "note": "[Raloxifene HCl]", "z-score of subpopulation abundance": -1.4}
{"smiles": "N#CC(c1ccc(Cl)cc1)c1c(Cl)cc(-n2ncc(=O)[nH]c2=O)cc1Cl", "note": "(stereo not given) [Diclazuril]", "z-score of subpopulation abundance": -0.92}
{"smiles": "O=C1NCC2(CCN(CCc3ccccc3)CC2)O1", "note": "[Fenspiride HCl]", "z-score of subpopulation abundance": -0.49}
{"smiles": "CCCN[C@H]1CCc2nc(N)sc2C1", "note": "[Pramipexole dihydrochloride]", "z-score of subpopulation abundance": -0.61}
{"smiles": "O=C(O)c1ccccc1O", "note": "[Salicylic acid]", "z-score of subpopulation abundance": -0.68}
{"smiles": "CCCOc1ccc(C(=O)OCCN(CC)CC)cc1N", "note": "[Proparacaine HCl]", "z-score of subpopulation abundance": 0.25}
{"smiles": "CCOc1ccc2ccccc2c1C(=O)N[C@@H]1C(=O)N2[C@@H]1SC(C)(C)[C@@H]2C(=O)O", "note": "[Nafcillin Sodium]", "z-score of subpopulation abundance": 0.04}
{"smiles": "CC(C)(O/N=C(\\C(=O)N[C@@H]1C(=O)N2C(C(=O)[O-])=C(C[n+]3ccccc3)CS[C@H]12)c1csc(N)n1)C(=O)O", "note": "[Ceftazidime]", "z-score of subpopulation abundance": -0.93}
